From PubChem BioAssay
HCMV antiviral = inhibitors of human cytomegalovirus; hit rate 4.5% among 410,000; HFF cells, HCMV-luciferase reporter, 72 h; active compounds read low; activity change, negative = inhibition, % at 57.5 µM; in the data active = activity change below about -60%; inconclusive = no clear call, values can overlap the other calls; inactive = above about -39%; also: % is scaled to controls: 0 for no effect and ±100 for the full control effect
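Compounds were evaluated in HFFs infected with an HCMV luciferase reporter virus (MOI 1 PFU/cell). Luciferase in lysates collected 72 h post infection served as the replication measure.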
FMDV antiviral = blocks foot and mouth disease virus; Potency, µM (titrated, usually from 57.9 µM), for inactives: at the highest dose activity change, negative = inhibition, most hits filed as inhibitors; hit rate 1.2% among 410,000; AID 1159524; FMDV antiviral cell-based qHTS; calls by dose curve; tested in HEK293T cells; also: read-out not given here; potency is read from the fitted curve at half-maximal effect; % is scaled to controls: 0 for no effect and ±100 for the full control effect; nearly all actives have a fitted effect of over 45% in size
MARV entry inh = inhibitors of Marburg virus binding or cell entry; Potency, µM (titrated, usually from 37.8 µM), inactives show top-dose activity change, negative = inhibition, hits mostly inhibitors; hit rate 1.8% among 300,000; Marburg virus pseudotyped entry inhibition, cell reporter; calls by dose curve; tested in HEK293 cells; also: potency is read from the fitted curve at half-maximal effect; % is scaled to controls: 0 for no effect and ±100 for the full control effect
HCV inhibitor = blocks hepatitis C virus; Huh7.5.1 HCVcc-Cre infection, luciferase reporter, 44 h; Potency, µM (top dose mostly 41.8 µM), for the others: top-dose activity change, negative = inhibition, usual class: inhibitors; hit rate 3.4% among 340,000; AID 651820; active = well fitted inhibition curve with a large enough effect; inconclusive = small, poorly fitted or top-dose-only effect, or another doubt; inactive = no such curve, though single readings can be large or run the other way; also: potency is read from the fitted curve at half-maximal effect; % is scaled to controls: 0 for no effect and ±100 for the full control effect
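Cells (1,000/well) were plated 4 h before compound, then infected with HCVcc-Cre virus (~0.5 moi). After 44 h further culture, infection was read as luciferase luminescence following a 15 min substrate incubation at room temperature.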
SARS PLpro yeast = SARS-CoV PLP inhibition in yeast; S. cerevisiae expressing SARS-CoV PLpro, growth rescue; hit rate 0.19% among 330,000; Potency, µM (doses to about 32.9 µM), without a hit: at the highest dose activity, positive = growth rescue, usual class: activators; AID 485353; calls by dose curve; also: potency is read from the fitted curve at half-maximal effect; 0% is about no effect; nearly all actives have a fitted effect of over 55% in size
Lassa entry inh = Lassa virus entry inhibition; Potency, µM (top dose mostly 37.9 µM), for inactives: at the highest dose activity change, negative = inhibition, usual class: inhibitors; Lassa virus pseudotype entry inhibition, cell reporter; hit rate 1.2% among 300,000; calls by dose curve; tested in HEK293 cells; also: potency is read from the fitted curve at half-maximal effect; % is scaled to controls: 0 for no effect and ±100 for the full control effect; nearly all actives have a fitted effect of over 50% in size
* = called active by the depositor; ? = inconclusive; . = no result shown; ! = a repeat was not active; [ ] = dose if it differs, or a comment. Most compounds without a hit are left out; they make up all but 8% or so of the library.

SMILES | HCMV antiviral | FMDV antiviral | MARV entry inh | HCV inhibitor | SARS PLpro yeast | Lassa entry inh
COc1ccccc1C(=O)c1cc2ccc(O)cc2oc1=O | -61.5* | 6.8% | . | 30.2% | -0.2% | .
CCc1c(-c2ccccc2)[n+](=O)c2c(n1[O-])CCC2 | 78.8 | -2.6% | -6.6% | 4.9% | 0.2% | 3.6%
CNc1ncnc2c1ncn2[C@@H]1O[C@H](CO)[C@@H](O)[C@H]1O | -37.7 | -22.0% | 4.9% | -19.6% | . | ?
CNCC(=O)NCC(=O)N[C@@H](Cc1ccccc1)C(=O)N[C@@H](CC(C)C)C(=O)O | . | -8.5%[6.7 µM] | . | . | . | .
O=[N+]([O-])c1ccc(CNc2ccc(Cl)cc2)s1 | 48.0 | ? | ? | 10.5% | -18.9% | 3.55µM*
Cc1noc(C)c1-c1nc(CS(=O)(=O)c2ccccc2)no1 | -83.6* | 16.3% | 13.4%[46.1 µM] | 23.7% | 1.0% | 7.7%
O=c1nc(Nc2ccc(OCc3ccccc3)cc2)sc2ncccc12 | -87.8* | -17.4% | ? | -0.7% | 0.3% | ?
CCCCS/C(=C(/C#N)C(N)=O)c1cc2c([nH]1)CCCC2 | -63.2* | -21.2% | -22.9% | -30.8% | -14.2% | -19.5%
CCN(CC)S(=O)(=O)c1ccc2c(c1)c(=O)c(C(=O)NCc1ccccc1Cl)cn2C | -64.5* | -11.6% | ? | . | . | -24.9%[46.1 µM]
CCc1ccc(C(=O)COC(=O)C(Cc2c[nH]c3ccccc23)NC(=O)c2ccc(Br)cc2)cc1 (centres undefined) | 24.2 | -0.4% | . | . | . | -7.5%[46.1 µM]
COc1ccccc1C(=O)O/N=C(\N)c1ccccn1 | 19.2 | -17.1% | 3.55µM* | 8.8% | -3.1% | ?
COc1cc(Cl)c(CN2CCCC(CO)(Cc3ccccc3F)C2)cc1OC (centres undefined) | -7.0 | -18.8% | 2.82µM* | -15.6% | 6.9% | ?
O=C(CN(c1ccccc1)S(=O)(=O)c1ccccc1)NCCSc1nc2ccccc2s1 | -20.5 | 22.4µM* | ? | -4.9% | 5.4% | -17.1%
COc1ccc(Cl)cc1NC(=O)c1cc2c(s1)-c1ccccc1OC2 | -12.5 | -12.1% | 0.8%[46.1 µM] | . | . | .
O=C(COc1ccc(F)cc1Br)NCc1nnc2ccccn12 | -27.7 | 8.0% | 21.1% | 41.9% | 3.6% | 3.3%
O=C(Nc1ccc(N2CCCCC2)cc1)c1ccc(F)cc1F | -34.8 | -10.7% | ? | -6.7% | 0.3% | 10µM*
O=C(OCC(=O)N1CCCC1)c1cc(Cl)ccc1[N+](=O)[O-] | -32.2 | -20.2% | 0.3%[46.1 µM] | 1.2% | -1.4% | 1.0%
COc1ccc(-c2oc3ncnc(N)c3c2-c2ccc(NC(=O)Nc3cc(C(F)(F)F)ccc3F)cc2)cc1 | . | . | . | . | . | 11.2µM*
COc1ccc(-c2nc3c(C(=O)NCCN(C)C)cccc3c3ccccc23)cc1 | -34.5 | -23.5% | ? | ? | . | ?
CCCC1OC23CCCCC2C(C#N)(C(=N)O3)C1(C#N)C#N (centres undefined) | -34.9 | -7.9% | 0.1% | ? | 5.8% | 4.3%
CC(C)NC(=O)c1ccc(COc2cc(Cl)ccc2Cl)o1 | 8.6 | -7.4% | ? | 11.2µM* | -4.2% | -11.6%[46.1 µM]
CC(C)CC1C(=O)N(Cc2cn(CC3CCCCC3)nn2)CCS(=O)(=O)N1Cc1ccc(-c2ccncc2)cc1 (centres undefined) | -5.1 | -7.8% | . | . | . | 14.1µM*
CCN(CC(=O)Nc1ccc(NC(C)=O)cc1)C(=O)c1ccc(COc2ccccc2)o1 | 0.0 | -19.3% | . | -6.1% | 0.6% | .
COc1ccc(NC(=O)CC2C(=O)N(C)C(=S)N2CCc2ccccc2F)cc1 (centres undefined) | ? | 0.0% | ? | ? | 0.1% | ?
O=C(Nc1cc(C(F)(F)F)ccc1F)C1CCC1 | -5.4 | -4.6% | 6.6%[46.1 µM] | 12.9% | -0.9% | 10.3%
SMILES | HCMV antiviral | FMDV antiviral | MARV entry inh | HCV inhibitor | SARS PLpro yeast | Lassa entry inh
NC(=O)CC(NC(=O)Cc1cccc2ccccc12)c1ccc(NC2CCCCCCC2)c([N+](=O)[O-])c1 (centres undefined) | -62.5* | -8.8% | . | 19.6% | 2.9% | .
Nc1nc2c(c(=O)[nH]1)C(c1ccccc1)C1=C(N2)c2ccccc2C1=O (centres undefined) | -10.1 | 3.9% | . | 1.8% | 0.5% | .
COc1ccccc1CN1CCC2(CC1)c1ccccc1[C@@H](NC(=O)c1ccco1)[C@@H]2OC | . | -3.0% | . | . | . | .
CCN(C(=O)C1CCCN(c2ncnc3c2nc2n3CCCCC2)C1)c1cccc(Cl)c1 (centres undefined) | -86.7*! | ? | . | -6.3% | -56.3% | ?
O=C(COc1ccc(-n2ccnc2)cc1)Nc1cccc(F)c1 | ? | -21.9% | . | -26.1% | -1.0% | .
CC(C)(C)c1cc(Cl)c(O)c(NC(=S)NC(=O)c2cccnc2)c1 | -95.3* | -9.4% | ? | ? | 1.8% | -19.8%
CCOc1ccc(NCc2cccn2-c2nnc(N3CCC(C(=O)NCCc4ccc(OC)c(OC)c4)CC3)s2)cc1 | -84.8* | 22.4µM* | ? | . | . | .
CCOc1ccccc1NC(=O)c1ccc(Cl)c(NC(=O)CC(c2ccccc2)c2ccccc2)c1 | -35.7 | . | 14.6µM* | 5.7% | 3.1% | -3.7%
COc1cc(/C=N/NC(=O)c2cc(-c3ccccc3Cl)nc3ccccc23)cc(OC)c1O | 32.5 | 0.5% | -4.9%[46.1 µM] | -11.6% | . | ?
O=C(CN(c1cccc(C(F)(F)F)c1)S(=O)(=O)c1ccc(Cl)c([N+](=O)[O-])c1)NCc1ccccc1Cl | 45.2 | 39.8µM* | ? | ? | -4.7% | ?
NC(=O)CC(NC(=O)Cc1cccc2ccccc12)c1ccc(NCCc2ccc(F)cc2)c([N+](=O)[O-])c1 (centres undefined) | -67.5* | -5.1% | . | 6.0% | 2.0% | .
O=C(NCc1ccccn1)c1cc(-c2ccc(Cl)cc2)oc1C(F)(F)F | -1.4 | -25.6% | . | ? | -14.1% | .
O=C(NCC1CCC2(CCN(Cc3cccc4ncccc34)CC2)O1)c1ccccc1 (centres undefined) | . | -0.4% | . | . | . | .
O=C(Cn1cc(C(=O)C2CCCCC2)c2ccccc21)Nc1ccccc1Cl | -14.1 | -24.9% | -29.1%[46.1 µM] | . | . | 16.5%[46.1 µM]
C=CCOC(=O)N[C@@H](Cc1ccccc1)C(C(=O)OC)=C(C)NCc1ccccc1 | . | . | -10.9%[14.2 µM] | . | . | .
CCCCn1cc2c(c1-c1cccc(C)c1)c(=O)n(C)c(=O)n2C | 12.0 | -24.0% | . | 10µM* | 2.5% | .
